Test results as given in PubChem BioAssay (EPA / NIEHS).
Several values for one entry are separate records, joined by “and”; a condition that tells them apart may be missing. Equal entries are not always repeated. Some structures have more than one record in an assay (separate samples or runs), and their calls can disagree. Activity calls are given as the source filed them. The calls were made as follows: active = hit-call score of the fitted dose curve at least 0.9, where 1 is the maximum; inactive = score below 0.9.

How the values were obtained:
Conditions in all cases: mRNA level, 48 h; actives raise or lower the signal
[1] = read-out: Glutathione S-transferase M3 (GSTM3), GSTM3 (gene 2947); assay: LTEA_HepaRG_GSTM3: Life Technologies and Expression Analysis (LTEA) Assay for Glutathione S-transferase M3 (GSTM3) using HepaRG (AID 2283501)
Procedure, shortened: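 Differentiated human HepaRG cells were exposed in duplicate for 48 h in serum-free induction medium, 8 points from 100 uM top in half-log steps, 0.5% DMSO. GSTM3 mRNA was measured by TaqMan qRT-PCR, normalized to ACTB, GAPDH and POLR2A; bidirectional fit versus DMSO.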

[2] = read-out: Heat shock 70 kDa protein 1 (HSPA1A), gene 3303; assay: LTEA_HepaRG_HSPA1A: Life Technologies and Expression Analysis (LTEA) Assay for Heat shock 70 kDa protein 1 (HSPA1A) using HepaRG (AID 2283502)
Procedure, shortened: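 Cells were plated and cultured for 48 h, then switched to serum-free induction medium. Chemicals were added at eight half-log concentrations up to 100 uM for 48 h. RNA was then isolated and HSPA1A measured by qRT-PCR with bidirectional curve fitting against DMSO.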

[3] = read-out: Hypoxia-inducible factor 1-alpha (Homo sapiens) (UniProt Q16665); assay: LTEA_HepaRG_HIF1A: Life Technologies and Expression Analysis (LTEA) Assay for Hypoxia-inducible factor 1 (HIF1A) Trancription factor using HepaRG (AID 2283503)
Procedure, shortened: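 HIF1A transcript level read by qRT-PCR (ACTB, GAPDH, POLR2A normalization) after 48 h chemical exposure of HepaRG cultures. Eight half-log concentrations, top 100 uM, 0.5% DMSO vehicle, duplicates; bidirectional curve fit against DMSO baseline.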

[4] = read-out: 3-Hydroxy-3-Methylglutaryl-CoA Synthase 2 (HMGCS2), HMGCS2 (gene 3158); assay: LTEA_HepaRG_HMGCS2: Life Technologies and Expression Analysis (LTEA) Assay for 3-Hydroxy-3-Methylglutaryl-CoA Synthase 2 (HMGCS2) using HepaRG (AID 2283504)
Procedure, shortened: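 Human HepaRG cells in serum-free induction medium were exposed in duplicate for 48 h to 8-point half-log series from 100 uM top in 0.5% DMSO. HMGCS2 mRNA measured by TaqMan qRT-PCR, normalised to ACTB, GAPDH, POLR2A; bidirectional fit versus DMSO.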

[5] = read-out: HGF (gene 3082); assay: LTEA_HepaRG_HGF: Life Technologies and Expression Analysis (LTEA) Assay for Hepatocyte Growth Facto (HGF) using HepaRG (AID 2283505)
Procedure, shortened: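 Differentiated HepaRG cells in serum-free induction medium exposed 48 h in duplicate, 8 half-log concentrations from 100 uM in 0.5% DMSO. HGF mRNA by qRT-PCR, normalised to ACTB, GAPDH, POLR2A; bidirectional fitting.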

[6] = read-out: Intercellular Adhesion Molecule 1 (ICAM1), ICAM1 (gene 3383); assay: LTEA_HepaRG_ICAM1: Life Technologies and Expression Analysis (LTEA) Assay for Intercellular Adhesion Molecule 1 (ICAM1) using HepaRG (AID 2283507)
Procedure, shortened: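 Differentiated human HepaRG cells in serum-free induction medium exposed 48 h in duplicate to 8 half-log concentrations (top 100 uM, 0.5% DMSO). ICAM1 mRNA quantified by TaqMan qRT-PCR, normalized to ACTB, GAPDH and POLR2A; bidirectional fitting versus DMSO.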

[7] = read-out: Insulin-like growth factor-binding protein 1 (IGFBP1), IGFBP1 (gene 3484); assay: LTEA_HepaRG_IGFBP1: Life Technologies and Expression Analysis (LTEA) Assay for Insulin-like growth factor-binding protein 1 (IGFBP1) using HepaRG (AID 2283508)
Procedure, shortened: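 HepaRG cells, plated 48 h then switched to serum-free induction medium, exposed in duplicate for 48 h to 8-point half-log series from 100 uM in 0.5% DMSO. mRNA measured by qRT-PCR, normalized to ACTB/GAPDH/POLR2A; bidirectional fit versus DMSO.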

[8] = read-out: Interleukin 6 (IL6), IL6 (gene 3569); assay: LTEA_HepaRG_IL6: Life Technologies and Expression Analysis (LTEA) Assay for Interleukin 6 (IL6) using HepaRG (AID 2283509)
Procedure, shortened: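 Changes in IL6 mRNA, up or down relative to 0.5% DMSO controls, were derived from concentration-response curves in human HepaRG cells treated for 48 h at up to 100 uM, with ACTB, GAPDH and POLR2A as normalizers.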

[9] = read-out: Interleukin 6 Receptor (IL6R), IL6R (gene 3570); assay: LTEA_HepaRG_IL6R: Life Technologies and Expression Analysis (LTEA) Assay for Interleukin 6 Receptor (IL6R) using HepaRG (AID 2283510);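 as to AC50: TaqMan qRT-PCR signal normalized to ACTB GAPDH and POLR2A housekeeping genes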
Procedure, shortened: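 Cells were thawed, plated and cultured 48 h, then medium was changed to serum-free induction medium. Chemicals were added in duplicate (100 uM top, half-log steps, 0.5% DMSO) for 48 h. Lysates were analyzed by qRT-PCR for IL6R expression.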

Hypoxia-inducible factor 1-alpha (Homo sapiens), sequence (Q16665 whole entry, looked up): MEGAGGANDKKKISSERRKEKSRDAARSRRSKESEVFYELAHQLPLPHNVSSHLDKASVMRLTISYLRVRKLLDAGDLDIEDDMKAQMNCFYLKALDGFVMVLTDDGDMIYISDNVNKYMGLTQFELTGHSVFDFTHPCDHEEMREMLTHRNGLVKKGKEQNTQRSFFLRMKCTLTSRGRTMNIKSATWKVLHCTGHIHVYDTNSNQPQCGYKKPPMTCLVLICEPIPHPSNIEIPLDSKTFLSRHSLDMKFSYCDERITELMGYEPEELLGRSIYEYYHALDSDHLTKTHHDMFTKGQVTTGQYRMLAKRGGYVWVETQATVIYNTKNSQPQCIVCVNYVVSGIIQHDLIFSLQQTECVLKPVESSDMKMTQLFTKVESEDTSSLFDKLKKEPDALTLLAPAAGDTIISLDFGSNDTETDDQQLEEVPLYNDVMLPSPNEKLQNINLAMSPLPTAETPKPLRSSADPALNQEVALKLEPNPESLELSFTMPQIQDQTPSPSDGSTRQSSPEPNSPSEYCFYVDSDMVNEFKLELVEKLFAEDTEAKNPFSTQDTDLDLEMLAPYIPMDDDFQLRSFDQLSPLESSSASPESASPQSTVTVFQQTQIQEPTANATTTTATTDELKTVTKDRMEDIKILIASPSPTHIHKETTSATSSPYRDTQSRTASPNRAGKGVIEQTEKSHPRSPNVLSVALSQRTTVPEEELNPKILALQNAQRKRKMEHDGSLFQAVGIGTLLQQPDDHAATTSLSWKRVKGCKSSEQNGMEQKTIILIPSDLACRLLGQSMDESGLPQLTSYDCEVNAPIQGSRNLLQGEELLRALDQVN

Structure (SMILES)	outcome [1]	outcome [2]	outcome [3]	outcome [4]	outcome [5]	outcome [6]	outcome [7]	outcome [8]	outcome [9]	AC50 [2]	AC50 [4]	AC50 [7]	AC50 [8]	AC50 [9]	AC50 [3]	AC50 [6]	AC50 [1]
CCN(CC)C(=O)SCc1ccc(Cl)cc1	inactive	inactive	inactive	inactive	inactive	inactive	inactive	inactive	inactive								
N#CN	inactive	inactive	inactive	inactive	inactive	inactive	inactive	inactive	inactive								
CNC(=O)/C=C(\C)OP(=O)(OC)OC	inactive	inactive	inactive	inactive	inactive	inactive	inactive	inactive	inactive								
CCc1ccc(C(=O)NN(C(=O)c2cc(C)cc(C)c2)C(C)(C)C)cc1	inactive		inactive		inactive	inactive	inactive	inactive	inactive	81.7 µM (active)	50 µM (active)						
CCCN(CCC)c1c([N+](=O)[O-])cc(C(F)(F)F)cc1[N+](=O)[O-]	inactive	inactive	inactive	inactive	inactive	inactive	inactive	inactive	inactive								
CCOC1Oc2ccc(OS(C)(=O)=O)cc2C1(C)C (stereo unspecified)	inactive	inactive	inactive		inactive	inactive					79.4 µM (active)	79.4 µM (active)	89.4 µM (active)	60.7 µM (active)			
CC(C)(C)C(O)/C(=C\c1ccc(Cl)cc1Cl)n1cncn1 (stereo unspecified)	inactive				inactive					93.3 µM (active)	30.7 µM (active)	56.9 µM (active)	94.6 µM (active)	50 µM (active)	82.3 µM (active)	50 µM (active)	
CCCN(CCOc1c(Cl)cc(Cl)cc1Cl)C(=O)n1ccnc1		inactive	inactive		inactive						29.7 µM (active)	24.4 µM (active)	36.5 µM (active)	87.1 µM (active)		50 µM (active)	78 µM (active)
Clc1ccccc1-c1nnc(-c2ccccc2Cl)nn1	inactive	inactive	inactive	inactive	inactive	inactive	inactive	inactive	inactive								
C[C@H]1[C@H](c2ccc(Cl)cc2)SC(=O)N1C(=O)NC1CCCCC1	inactive	inactive	inactive		inactive				inactive		38.2 µM (active)	75.4 µM (active)	77.7 µM (active)			81.3 µM (active)	
CNC(=O)CSP(=S)(OC)OC	inactive	inactive	inactive	inactive	inactive	inactive	inactive	inactive	inactive								
O=C1c2ccccc2C(=O)N1SC(Cl)(Cl)Cl	inactive	inactive	inactive	inactive	inactive	inactive	inactive	inactive	inactive								
CN1CSC(=S)N(C)C1	inactive	inactive	inactive	inactive	inactive	inactive	inactive	inactive	inactive								
CNC(=O)Oc1cccc(N=CN(C)C)c1	inactive	inactive	inactive	inactive	inactive	inactive	inactive	inactive	inactive								
O=C(NC(=O)c1c(F)cccc1F)Nc1ccc(OC(F)(F)C(F)OC(F)(F)F)c(Cl)c1 (stereo unspecified)	inactive	inactive	inactive	inactive	inactive	inactive	inactive	inactive	inactive								
CC(C)N(C(=O)COc1nnc(C(F)(F)F)s1)c1ccc(F)cc1	inactive	inactive	inactive		inactive	inactive	inactive	inactive	inactive		50 µM (active)						
O=C(O)COc1ccc(Cl)cc1Cl	inactive	inactive	inactive	inactive	inactive	inactive		inactive	inactive								
N#Cc1c(Cl)c(Cl)c(Cl)c(C#N)c1Cl	inactive		inactive	inactive	inactive	inactive		inactive	inactive	17.3 µM (active)		3.27 µM (active)					
COP(=O)(OC)OC=C(Cl)Cl	inactive	inactive	inactive	inactive	inactive	inactive	inactive	inactive	inactive								
CCC(C)Nc1c([N+](=O)[O-])cc(C(C)(C)C)cc1[N+](=O)[O-] (stereo unspecified)	inactive	inactive	inactive		inactive	inactive	inactive	inactive	inactive		50 µM (active)						
COP(=S)(OC)Oc1ccc(SC)c(C)c1	inactive	inactive	inactive	inactive	inactive	inactive	inactive	inactive	inactive								
O=[N+]([O-])c1c(Cl)c(Cl)c(Cl)c(Cl)c1Cl	inactive	inactive	inactive	inactive	inactive	inactive	inactive		inactive				9.92 µM (active)				
CCC(C)(C)C(=O)OC1=C(c2ccc(Cl)cc2Cl)C(=O)OC12CCCCC2	inactive	inactive	inactive		inactive	inactive	inactive	inactive	inactive		50 µM (active)						
CC(C)(C)C(O)C(Oc1ccc(Cl)cc1)n1cncn1 (stereo unspecified)	inactive	inactive	inactive		inactive	inactive	inactive	inactive	inactive		21 µM (active) and 32.8 µM (active) and 21.6 µM (active)			50 µM (active)			
